± gives the standard deviation of the averaged measurements. In all, about 1,600 compounds were measured (“mitochondrial oxygen consumption rate normalised to cell number, Z score over the library”: median about 0.065, lowest 2% from about -2.2 on). Only a selection was taken, and the lowest values are over-represented in it overall.
test system: FaDu; assay: mitochondrial oxygen consumption rate normalised to cell number, Z score over the library; higher = higher oxygen consumption (negative = OCR reduction); settings: treatment time 24 h; assay medium: 5 mM galactose, 5 mM pyruvate, 4 mM glutamine; 10 µM
Method: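 Primary screen: FaDu cells were incubated 24 h with Pharmakon 1600 / TDI oncology set compounds at 2 or 10 uM. Mitochondrial-specific OCR (basal minus 2 uM antimycin A) was measured on a Seahorse XF96 in assay medium with 5 mM galactose, 5 mM pyruvate and 4 mM glutamine, then corrected for Hoechst cell number and expressed as a Z score […]. Compounds that cut cell number by >66% were excluded. Two repeats.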

| Compound | mitochondrial oxygen consumption rate normalised |
| --- | --- |
| S=C=NCc1ccccc1 | -4.7 ± 0.66 |
| CN1CCN(C(=O)O[C@H]2c3nccnc3C(=O)N2c2ccc(Cl)cn2)CC1 | -0.823 ± 0.029 |
| CN(C)C(=S)SSC(=S)N(C)C | 0.578 ± 0.018 |
| CC(=O)Oc1ccc(Cl)c2cccnc12 | -3.19 ± 0.57 |
| CCNC1(c2cccs2)CCCCC1=O (stereo unspecified) | -0.924 ± 0.92 |
| CNC(C)C(O)c1ccccc1 (stereo unspecified) | 0.176 ± 0.34 |
| CN(C)C(=O)Oc1cccc([N+](C)(C)C)c1 | 0.321 ± 1.4 |
| C1CCc2nnnn2CC1 | -0.625 ± 0.34 |
| O=c1[nH]c(=O)n(Cl)c(=O)n1Cl | 0.623 ± 1.2 |
| O=c1[nH]c2ccccc2n1C1CCN(CCCC(c2ccc(F)cc2)c2ccc(F)cc2)CC1 | -2.35 ± 0.37 |
| O=c1[nH]c2ccccc2n1CCCN1CCC(n2c(=O)[nH]c3cc(Cl)ccc32)CC1 | -0.0948 ± 0.24 |
| Nc1ccc([As](=O)(O)O)cc1 | 0.928 ± 0.83 |
| N.N.[Cl][Pt][Cl] [Cisplatin] | -0.167 ± 0.0067 |
| N.N.[Cl][Pt][Cl] | 0.355 ± 0.5 |
| COc1cc([C@@H]2c3cc4c(cc3[C@H](O)[C@H]3COC(=O)[C@H]23)OCO4)cc(OC)c1OC | -0.645 ± 0.1 |
| CCC1(CC)C(=O)C=CNC1=O | 0.538 ± 1.2 |
| CC[C@H]1CN2CCc3cc(OC)c(OC)cc3[C@@H]2C[C@@H]1C[C@H]1NCCc2cc(OC)c(OC)cc21 | -5.13 ± 0.2 |
| CCOC(=O)NC(=S)Nc1ccccc1NC(=S)NC(=O)OCC | -0.249 ± 0.0062 |
| NCc1cccnc1 | 0.0684 ± 1.5 |
| CC(=O)NC1CCSC1=O (stereo unspecified) | 0.219 ± 0.66 |
| COC(C)(C)CCC[C@H](C)C/C=C/C(C)=C/C(=O)OC(C)C | 0.396 ± 0.11 |

— the supplement of paper PMC4962491
